Laboratory results reported in PubChem BioAssay (NCI).
About 83,000 compounds went through this panel and 20% of them were active in at least one assay; those are over-represented in the sample as a whole.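 Single-dose data. Exposure time 48 hours. Values below 10 considered active.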 Activity calls are given as the source filed them.

What was measured:
Test in all cases: NCI-60 one-dose screen, 48 h (100 = growth as untreated, 0 = no growth, -100 = all killed)
Conditions in all cases: 10 µM unless noted
[1] = test system: DU-145 prostate
[2] = test system: K-562 leukemia
[3] = test system: MALME-3M melanoma
[4] = test system: MDA-MB-231 breast
[5] = test system: RXF 393 renal
[6] = test system: SF-268 CNS
[7] = test system: SF-295 CNS
[8] = test system: SF-539 CNS
[9] = test system: UACC-257 melanoma
[10] = test system: M14 melanoma
[11] = test system: HCT-15 colon
[12] = test system: HT29 colon
[13] = test system: SNB-75 CNS
[14] = test system: SNB-19 CNS
[15] = test system: U251 CNS
[16] = test system: PC-3 prostate
[17] = test system: SK-MEL-5 melanoma
[18] = test system: UACC-62 melanoma
[19] = test system: LOX IMVI melanoma
[20] = test system: SK-MEL-28 melanoma

Measured: growth

CCn1cc(C(=O)O)c(=O)c2cc(F)c(N3CCN(CC(=O)Nc4ccc(/C(C)=N/OC)cc4)CC3)cc21
inactive: [1] 104% | [2] 92.5% | [3] 103% | [4] 85.9% | [5] 100% | [6] 94.1% | [7] 92.3% | [8] 92.7% | [9] 91.3% | [10] 99.4% | [11] 90.5% | [12] 94% | [13] 76.8% | [14] 91.7% | [15] 94.3% | [16] 85.5% | [17] 96.4% | [18] 90.5% | [19] 80% | [20] 100%

NS(=O)(=O)c1ccc(C2C3=C(CCCC3=O)OC3=C2C(=O)c2ccccc2C3=O)cc1 (stereo not given)
active: [1] -99.1% | [2] -43.3% | [3] -97.4% | [4] 5% | [5] -90% | [6] -42.6% | [7] -80.3% | [8] -88.5% | [9] -90.3% | [10] -95% | [11] 2.23% | [12] -29.3% | [13] -99.5% | [14] -1.37% | [15] -86.7% | [16] -1.42% | [17] -95.3% | [18] -59.7% | [19] -72.7% | [20] -57.5%

CN1CCN(C(=O)[C@@]2(C)CC[C@]3(C)CC[C@]4(C)C(=CC[C@@H]5[C@@]6(C)CC[C@H](OC(=O)c7cccnc7)C(C)(C)[C@@H]6CC[C@]54C)[C@@H]3C2)CC1
active: [2] -24.1% | [11] -46.9% | [12] 8.46% | [15] -69.8% | [19] -26.4%
inactive: [1] 78.7% | [3] 60.2% | [4] 48.4% | [5] 60.3% | [6] 85.4% | [7] 67.8% | [8] 59.8% | [9] 58.6% | [10] 80.7% | [13] 90.4% | [14] 19.8% | [16] 46.8% | [17] 64.4% | [18] 82.1% | [20] 76.7%

COC(=O)/C=C1\SC(=Nc2cccc(OC)c2)N(CCc2c[nH]c3ccccc23)C1=O
inactive: [1] 69.3% | [2] 40.8% | [3] 80.5% | [4] 66.1% | [5] 49.2% | [6] 82.8% | [7] 61.9% | [8] 83.4% | [9] 61.7% | [10] 64.9% | [11] 39.9% | [12] 12.2% | [13] 85% | [14] 72.9% | [15] 53.9% | [16] 40.1% | [17] 77.2% | [18] 44.1% | [19] 49.3% | [20] 89.6%

COc1cc2c(cc1OC)C(Sc1ccc(Cl)cc1)c1c(nc(N)c(C#N)c1N)O2 (stereo not given)
active: [1] 5.73% | [2] 0.964% | [3] -28.6% | [4] -20.1% | [5] -65.4% | [8] -21.9% | [10] -21.2% | [11] -66.2% | [12] -61.9% | [13] -17.4% | [15] -62.5% | [16] 5.11% | [18] -23.8% | [19] -88.9% | [20] -3.09%
inactive: [6] 35.7% | [7] 43.8% | [9] 22.5% | [14] 22.1% | [17] 12.5%

O=C(CCc1nnc2sc(OCc3ccccc3)nn12)c1nc2ccc([N+](=O)[O-])cc2[nH]1
inactive: [1] 103% | [2] 87.7% | [3] 96.1% | [4] 95.7% | [5] 123% | [6] 94.5% | [7] 97% | [8] 98.4% | [9] 106% | [10] 102% | [11] 108% | [12] 107% | [13] 103% | [14] 108% | [15] 99.8% | [16] 94.4% | [17] 110% | [18] 96.6% | [19] 91.3% | [20] 115%

COc1ccc(-c2cc(-c3nnc(SCC(=O)Nc4ccc(C(C)=O)cc4)o3)c3ccccc3n2)cc1
inactive: [2] 35.2% | [6] 33.8% | [7] 42.5% | [8] 12.3% | [9] 68.3% | [11] 23.3% | [12] 38.9% | [14] 13.8% | [18] 25.8% | [20] 42.7%
active: [1] 6.34% | [3] -52.7% | [4] -23.9% | [5] -4.69% | [10] 5.23% | [13] -5.55% | [15] -68.6% | [16] 6.81% | [17] 5.12% | [19] 4.15%

COCCOC(=O)COc1ccc(OC)cc1
inactive: [1] 103% | [2] 104% | [3] 97% | [4] 98.1% | [5] 104% | [6] 102% | [7] 99.5% | [8] 104% | [9] 96.3% | [10] 105% | [11] 98.1% | [12] 114% | [13] 91.8% | [14] 97.4% | [15] 102% | [16] 96.8% | [17] 93.8% | [18] 96.2% | [19] 102% | [20] 109%

COC(=O)c1nc(-c2ccccc2)oc1S(=O)(=O)n1nc(C)cc1N
inactive: [1] 92.5% | [4] 92.7% | [5] 104% | [6] 83.2% | [7] 95.4% | [8] 76.1% | [9] 83.3% | [10] 67.1% | [11] 46.9% | [12] 17.5% | [13] 82.3% | [14] 96.6% | [15] 101% | [16] 104% | [17] 92.3% | [18] 89.4% | [19] 76.8% | [20] 87.4%
active: [2] 3.02% | [3] -37.1%

C/C(=N/Nc1nc2ccccc2n1C)c1ccccn1
active: [2] 5.81% | [5] -12.5% | [7] 8.08% | [8] 0.5% | [9] -29.2% | [10] -4.55% | [15] 0.141% | [17] -6.67% | [18] -26.5% | [19] -39.4%
inactive: [1] 16.2% | [3] 11.6% | [4] 28.8% | [6] 10.7% | [11] 25.3% | [12] 14.7% | [13] 28% | [14] 15.2% | [16] 19.1% | [20] 27.6%

Nc1ccc(C(=O)Nc2cccc(C(=O)Nc3ccc4c(O)c(N=Nc5ccc(N=Nc6ccc(S(=O)(=O)O)cc6)cc5)c(S(=O)(=O)O)cc4c3)c2)cc1
inactive: [1] 107% | [2] 88.1% | [3] 93.8% | [4] 101% | [5] 109% | [6] 102% | [7] 104% | [8] 102% | [9] 111% | [10] 97.3% | [11] 102% | [12] 97.6% | [13] 85.7% | [14] 107% | [15] 107% | [16] 98.2% | [17] 107% | [18] 98.6% | [19] 94.7% | [20] 99.7%

O=C1NCc2ccc3c(-c4cccc(Cl)c4)c[nH]c3c21
active: [5] -3.81% | [7] 7.18% | [8] -15.8% | [12] 7.64%
inactive: [1] 23.3% | [2] 10.6% | [3] 65.9% | [4] 47.6% | [6] 52.6% | [9] 35.6% | [10] 15.9% | [11] 27.2% | [13] 13.2% | [14] 28.6% | [15] 16.3% | [16] 17.2% | [17] 31.2% | [18] 27% | [19] 35% | [20] 62.2%

COc1cc(NC(=O)COc2cc(C)nc3ccc(OC)cc23)cc(OC)c1
inactive: [1] 97.8% | [2] 79.1% | [3] 82.8% | [4] 80% | [5] 94.2% | [6] 94.5% | [7] 96.8% | [8] 76.1% | [9] 82% | [10] 94.8% | [11] 90.9% | [12] 91.7% | [13] 77.3% | [14] 91.4% | [15] 91% | [16] 81.9% | [17] 76% | [18] 74.4% | [19] 85.8% | [20] 102%

CN(C)c1ccc(-c2ccc3[nH]c(=O)nc(-c4ccc(F)cc4)c3c2)cn1
inactive: [1] 51.6% | [2] 11.9% | [3] 64.4% | [4] 47.7% | [5] 41.5% | [6] 45.5% | [7] 21.5% | [8] 24.2% | [9] 54.4% | [10] 22.7% | [11] 33.2% | [12] 11% | [13] 11.2% | [14] 36.2% | [15] 31.3% | [16] 41.7% | [17] 20.3% | [18] 28.4% | [19] 41.3% | [20] 69.2%

C=C1C(=O)O[C@H]2[C@H]1CC/C(COC(=O)c1cc3ccccc3o1)=C\CC[C@@]1(C)O[C@@H]21
inactive: [7] 74.8% | [9] 40.5% | [13] 76.5% | [14] 16.7% | [15] 15.4%
active: [1] -24.2% | [2] -2.5% | [3] -70.3% | [4] -38.8% | [5] -83.4% | [6] 4.87% | [8] -40.7% | [10] -53.9% | [11] -68.6% | [12] -49.6% | [16] -8.8% | [17] 7.03% | [18] -37.7% | [19] -89.3% | [20] -48%
